This excerpt belongs to a sample that is enriched for hits.
TDP1 cell noCPT: qHTS for Inhibitors of human tyrosyl-DNA phosphodiesterase 1 (TDP1): qHTS in cells in absence of CPT; DT40 Tdp1-/- hTDP1 cells, no CPT, ATP luminescence, 48 h; Potency, µM (titrated, usually from 46.2 µM), for inactives: top-dose activity change, negative = growth inhibition, actives largely listed as inhibitors; actives 15% (n = 420,000); AID 686978, 2013; also: potency is read from the fitted curve at half-maximal effect; nearly all actives have a fitted effect of over 55% in size
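Growth of hTDP1-complemented DT40 Tdp1-knockout cells is measured by ATP luminescence after at least 48 hr compound exposure at 37 °C, with DMSO substituting for the 20 nM CPT used in the parallel screen.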
HT1080-NT tox: kills 2HG-producing HT-1080-NT fibrosarcoma cells; HT-1080-NT fibrosarcoma viability, CellTiter-Glo ATP luminescence, 48 h; Potency, µM (top dose mostly 46.1 µM), for the others: at the highest dose activity, negative = less viability, actives largely listed as cytotoxic; actives 1.6% (n = 360,000);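 also: NT is the 2HG producing partner of a matched IDH1 knockdown line; potency is read from the fitted curve at half-maximal effect; 0% = DMSO-treated cells and -100% = media-only wells without cells; nearly all actives have a fitted effect of over 55% in size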
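Viability of the 2HG-overproducing fibrosarcoma line after 48 hours of compound exposure at 37 degrees C was determined by luminescence with CellTiter-Glo, and concentration-effect curves were then fitted and categorized.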
HT1080 IDH1KD tx: HT-1080 IDH1 knockdown cell toxicity (counter line); HT-1080 IDH1 knockdown viability, ATP luminescence, 48 h; Potency, µM (highest dose often 46.1 µM), without a hit: at the top dose activity, negative = toxicity, usual class: cytotoxic; actives 2% (n = 360,000);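 also: potency is read from the fitted curve at half-maximal effect; 0% = DMSO wells and -100% = cell-free medium wells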
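Cytotoxicity counter-line: IDH1KD HT-1080, 48 h, CellTiter-Glo. Curves classed by r2, magnitude and activity.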
12-LOX inh: blocks human arachidonate 12S-lipoxygenase | P18054 | purified 12hLO, xylenol orange hydroperoxide absorbance | Potency, µM (series often up to 108 µM), for the others: at the top dose activity change, negative = inhibition, usual class: inhibitors | actives 1.1% (n = 580,000); also: potency is read from the fitted curve at half-maximal effect
Target sequence (P18054 whole entry, looked up): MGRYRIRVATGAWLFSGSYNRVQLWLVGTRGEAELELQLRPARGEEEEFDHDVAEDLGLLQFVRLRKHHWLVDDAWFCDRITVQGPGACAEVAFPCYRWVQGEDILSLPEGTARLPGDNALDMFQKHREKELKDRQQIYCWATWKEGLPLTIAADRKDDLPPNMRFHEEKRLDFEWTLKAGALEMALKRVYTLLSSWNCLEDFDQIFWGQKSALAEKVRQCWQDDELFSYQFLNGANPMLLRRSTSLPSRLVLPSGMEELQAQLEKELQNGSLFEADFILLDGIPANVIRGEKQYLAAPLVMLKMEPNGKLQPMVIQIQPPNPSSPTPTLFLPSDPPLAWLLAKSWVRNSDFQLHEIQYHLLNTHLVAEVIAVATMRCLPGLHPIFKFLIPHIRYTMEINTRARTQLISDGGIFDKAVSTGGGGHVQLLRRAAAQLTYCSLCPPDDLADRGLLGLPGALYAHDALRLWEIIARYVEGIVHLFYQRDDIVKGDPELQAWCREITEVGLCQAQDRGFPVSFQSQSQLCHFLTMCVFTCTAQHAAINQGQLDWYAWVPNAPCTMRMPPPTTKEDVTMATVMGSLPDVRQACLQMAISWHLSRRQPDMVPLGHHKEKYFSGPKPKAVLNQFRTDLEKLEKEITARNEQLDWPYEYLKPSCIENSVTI
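Hydroperoxide product was detected by ferrous iron/xylenol orange as the 573 to 405 nm absorbance ratio. Arachidonic acid at 40 uM (final) was turned over for 30 min at room temperature by 150 nM human 12hLO, pH 7.0 Hepes buffer, after 15 min compound preincubation.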
IL-1B inflam inh: inhibitors of inflammasome signaling (IL-1 beta secretion). activity change, % at 57.5 µM. AID 743279. THP-1 LPS/ATP IL-1B secretion, AlphaLISA, 16 h; hits give low values. actives 4.7% (n = 360,000); in the data active = activity change below about -50%; inconclusive = mostly about -30% to -49%
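THP-1 cells pretreated 1 hr with compounds (up to 57.5 uM final), then stimulated with LPS (250 ng/mL final) plus ATP (1.25 mM final); secreted IL-1B measured by AlphaLISA after 16 hr, decreased signal indicating inhibition.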
TDP1 cell CPT: growth inhibition of DT40 Tdp1-/-;hTDP1 cells with camptothecin (screen for TDP1 inhibitors) | chicken DT40 Tdp1-/-;hTDP1 cells + 20 nM CPT, ATP luminescence, 48 h | Potency, µM (top dose mostly 46.2 µM), for the others: at the top dose activity change, negative = growth inhibition, usual class: inhibitors | actives 12% (n = 420,000); also: potency is read from the fitted curve at half-maximal effect; nearly all actives have a fitted effect of over 55% in size
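Chicken DT40 Tdp1-/- cells complemented with human TDP1, 400 cells/well, exposed to compounds plus 20 nM camptothecin for at least 48 h at 37 C; viability read as ATP content by CellTiter-Glo luminescence.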
Starred values were filed as active, the others as inactive; ? = inconclusive; / = no result shown; [ ] = remark or other dose. Unless noted, calls follow the shape of the dose curve; as a rule, active = well fitted curve in the direction sought with a large enough effect; inconclusive = small, poorly fitted or top-dose-only effect, or another doubt; inactive = no such curve, though single readings can be large; an effect the other way counts as inactive or inconclusive. Unless noted, % is scaled to controls: 0 for no effect and ±100 for the full control effect.

SMILES | TDP1 cell noCPT | HT1080-NT tox | HT1080 IDH1KD tx | 12-LOX inh | IL-1B inflam inh | TDP1 cell CPT
Cc1ccc(Cl)cc1NC(=O)Cn1cnc2c1c(=O)n(C)c(=O)n2C | / | / | / | 0% | / | /
COc1cccc(-n2cc(-c3ccc(F)cc3)[nH]c2=S)c1 | -16% | 3% | 12% | 22µM* | -8 | ?
C#CCNC(=O)NCc1ccc(C(=O)NC)cc1 | / | / | / | 8% | / | /
CN(C)CCn1c(COc2ccccc2)nc2ccccc21 | -12% | 0% | 0% | 88% | -1 | ?
COc1ccc(OC)c(NC(=O)c2cc3c(cc2Cl)N2CCCCCC2=NS3(=O)=O)c1 | 16µM* | -1% | -1% | ? | 15 | ?
O=C(NC1CCCN(CCc2ccccc2)C1)C1(Cn2cccn2)CC1 (stereo unspecified) | / | / | / | -18% | / | /
O=C(c1ccc(F)c(F)c1)N1C[C@@H](CO)[C@H](c2ccccn2)C1 | / | / | / | 23% | / | /
CC(C)C(=O)N1CCCC1(C)C(=O)NCc1ccccn1 (stereo unspecified) | 31% | 2% | 29% | 4% | 49 | -18%
FC(F)(F)c1cccc(Nc2nc3nonc3nc2Nc2ccc(Cl)cc2)c1 | 0.58µM* | / | / | ? | / | 0.23µM*
CCOc1ccc(CNC(=S)Nc2ccccc2)cc1Cl | ? | -6% | -31% | ? | -79* | ?
COC(=O)c1c(N2C(=O)[C@H]3[C@@H](C2=O)[C@]2(C(=O)Nc4c2ccc(C)c4C)N2CCC[C@@H]32)sc(C)c1C | 16µM* | -18% | -21% | -22% | -10 | 18µM*
Cc1ccc2oc(C(=O)NCC(c3ccco3)N(C)C)c(C)c2c1 (stereo unspecified) | 4.1µM* | 1% | 0% | -18% | 14 | ?
CCN(CC)C(=O)N1c2ccccc2Sc2ccccc21 | ? | -19% | -24% | -1% | 7 | ?
O=C(O)CC(Cc1ccc(Cl)cc1)C(=O)O (stereo unspecified) | / | / | / | -21% | / | /
Cc1cc(C)nc(SCC(=O)Nc2ccc3c(c2)OCO3)n1 | 0% | 3% | 2% | 0% | -83* | -14%
COc1ccc(CNC(=O)CCNS(=O)(=O)c2cc(Br)cnc2N)cc1 | 13µM* | 28% | 1% | / | 29 | 21µM*
O=Cc1cc(Br)cc(Cl)c1O | / | / | / | 45µM* | / | /
CCOC(=O)c1ccc(N2C(=O)c3n[nH]c(-c4cccs4)c3C2c2cccc(OC)c2)cc1 (stereo unspecified) | 10µM* | / | / | -9% | / | 26µM*
COC(=O)/C=C1/SC(=NC(=O)c2ccccc2)NC1=O | 21µM* | 13% | 15% | -6% | -3 | ?
COc1cccc(NC(=O)Cn2c(C)cc3nc4n(c(=O)c32)CCC4)c1 | / | / | / | 25% | / | /
O=C(Nc1ccc2oc(-c3ccncc3)nc2c1)c1cc(Cl)ccc1Cl | / | / | / | 7% | / | /
CCOC(=O)C(NC(=O)c1ccc(OC)cc1)(Nc1ccccc1F)C(F)(F)F (stereo unspecified) | / | / | / | 39% | / | /
COc1cccc(C2CC(c3cccs3)=NN2C(=O)CSc2nc3ccccc3o2)c1OC (stereo unspecified) | 23µM* | 12% | 1% | 10% | -5 | 26µM*
Cc1ccc(-n2cc(-c3ccc([N+](=O)[O-])cc3)[nH]c2=S)c(C)c1 | 16µM* | -2% | -2% | ? | -2 | 16µM*
CC(C)(C)c1ccc(S(=O)(=O)Nc2ccc(Cc3ccncc3)cc2)cc1 | 16µM* | -7% | ? | -4% | ? | ?
SMILES | TDP1 cell noCPT | HT1080-NT tox | HT1080 IDH1KD tx | 12-LOX inh | IL-1B inflam inh | TDP1 cell CPT
COc1cc(C2NCCc3c2[nH]c2ccccc32)ccc1OC(C)C (stereo unspecified) | / | / | / | -16% | / | /
CCOC(=O)c1c(NC(=O)CSc2nnnn2-c2ccc(OC)cc2)sc(C)c1C | 4.1µM* | 0% | 16% | ? | -59* | 6.5µM*
Cc1c(C(=O)C(F)(F)F)c2ccccc2n1CCOc1ccccc1F | / | / | / | -29% | / | /
O=C(Nc1ccc(S(=O)(=O)NCCc2ccccc2)cc1)c1ccncc1 | ? | -29% | -14% | 4% | 8 | 18µM*
CCOc1ccccc1NC(=O)c1ccc(OCC)c([N+](=O)[O-])c1 | -29% | -2% | 2% | -23% | 3 | ?
CCC(C)NCCCOc1c(C)cc(C)cc1Br (stereo unspecified) | 12µM* | ? | ? | ? | -76* | ?
O=C(COc1ccccc1)NC1CCCc2c1[nH]c1c(Cl)cccc21 (stereo unspecified) | / | / | / | 25% | / | /
CNc1c(Br)cc(C(O)C2=CCc3ccccc32)cc1Br (stereo unspecified) | 4.5µM* | / | / | / | / | 8.9µM*
CC(NC(=O)c1csc2nc(-c3cccc(C(F)(F)F)c3)cn12)c1ccncn1 (stereo unspecified) | / | / | / | 74% | / | /
Cn1c(Cn2cccn2)nnc1C1CC(NC(=O)CN2CCCC2=O)C1 (stereo unspecified) | / | / | / | 8% | / | /
Cc1c(Cl)cccc1NC(=S)NC1CCCC1 | -17% | 9% | 7% | ? | 9 | -1%
Cc1ccc(CS(=O)Cc2ccc(F)cc2Cl)cc1 (stereo unspecified) | / | / | / | -28% | / | /
CC1CCCCN1CCNC(=O)c1ccc2c(=O)n(CCc3ccccc3)c(=O)[nH]c2c1 (stereo unspecified) | ? | -18% | 0% | -17% | 1 | ?
CCc1ccc(-n2c(SCC(=O)c3ccc4c(c3)NC(=O)CO4)nc3ccccc3c2=O)cc1 | 21µM* | 0% | 8% | 0% | 53 | ?
COc1cc(OC)c(OC)cc1CN1CCc2nc(N(C)C)[nH]c(=O)c2CC1 | / | / | / | 26% | / | /
CCCC(=O)Nc1ccc(NC(=O)c2ccccc2F)cn1 | -4% | 4% | 2% | -3% | -61* | -17%
CC(C)(C)OC(=O)NCc1ccc(C(=O)O)cc1 | / | / | / | 1% | / | /
Cc1oc(-c2ccc(C(F)(F)F)cc2)nc1CN(C)C(C)c1cccs1 (stereo unspecified) | / | / | / | 32% | / | /
Cc1nn(-c2ccc3nncn3n2)c2c1C(c1ccccc1)CC(=O)N2 (stereo unspecified) | / | / | / | -5% | / | /

Source: PubChem
